HCMV antiviral: blocks human cytomegalovirus replication; 4.5% of 410,000 active; AID 1259415; activity change, negative = inhibition, % at 57.5 µM; HFF cells, HCMV-luciferase reporter, 72 h; active compounds read low; in the data active means activity change below about -60%; inconclusive means no clear call, values can overlap the other calls; inactive means above about -39%
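Inhibition of viral replication was scored as loss of reporter luminescence in HFFs infected with HCMV-luciferase (MOI 1 PFU/cell) for 72 h; compounds tested at 2 doses, normalized to buffer and Salinomycin controls.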
Lassa entry inh: blocks Lassa virus binding to or entry into cells; Lassa virus pseudotype entry inhibition, cell reporter; 1.2% of 300,000 active; Potency, µM (highest dose often 37.9 µM), hits mostly inhibitors; AID 540256; calls by dose curve; tested in HEK293 cells; further: nearly all actives have a fitted effect of over 50% in size
Marburg entry inh: inhibitors of Marburg virus binding or cell entry | Marburg virus pseudotyped entry inhibition, cell reporter | Potency, µM (titrated, usually from 37.8 µM), most hits filed as inhibitors | 1.8% of 300,000 active | AID 540276; calls by dose curve; tested in HEK293 cells
FMDV antiviral: antivirals against foot and mouth disease virus; FMDV antiviral cell-based qHTS; Potency, µM (highest dose often 57.9 µM), hits mostly inhibitors; 1.2% of 410,000 active; calls by dose curve; tested in HEK293T cells; further: read-out not given here; nearly all actives have a fitted effect of over 45% in size
SARS PLP yeast: blocks SARS-CoV papain-like protease in a yeast assay; 0.19% of 330,000 active; Potency, µM (series often up to 32.9 µM), actives largely listed as activators; AID 485353; S. cerevisiae expressing SARS-CoV PLpro, growth rescue; calls by dose curve; further: nearly all actives have a fitted effect of over 55% in size
HCV inh: blocks hepatitis C virus; Huh7.5.1 HCVcc-Cre infection, luciferase reporter, 44 h; Potency, µM (top dose mostly 41.8 µM), hits mostly inhibitors; AID 651820; 3.4% of 340,000 active; active means well fitted inhibition curve with a large enough effect; inconclusive means small, poorly fitted or top-dose-only effect, or another doubt; inactive means no such curve, though single readings can be large or run the other way
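Seed cells (1,000/well) for 4 h; treat with compound and infect with HCVcc-Cre, moi about 0.5. Incubate 44 h, then detect luciferase activity.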
Hits are given with their value; 0 = inactive; ? = inconclusive; - = no result given; ! = repeats disagree. Sampled rows, rich in hits. Any-hit rate of the full collection: about 8%.

SMILES	HCMV antiviral	Lassa entry inh	Marburg entry inh	FMDV antiviral	SARS PLP yeast	HCV inh
CCOC(=O)C1CCN(S(=O)(=O)c2ccc(N3CCCCS3(=O)=O)cc2)CC1	0	0	-	?	-	-
O=C(NCCc1nnc2n1CCN(Cc1ccc(F)c(F)c1)CC2)c1ccoc1	-	-	-	0	-	-
COC(=O)c1c(NC(=O)CSc2ncnc3c2cnn3-c2ccccc2Cl)sc2c1CCCC2	-85.4	5.8µM	?	0	0	?
CC(=O)CSc1nnc2c3ccccc3nc(C(C)(C)C)n12	?	-	-	0	0	0
CCCCc1nc2ccccc2n2c(-c3ccc(C)cc3)c3c(=O)n(C)c(=O)n(C)c3c12	0	?	0	0	-	-
COc1ccccc1OCCCOc1ccc([N+](=O)[O-])cc1Cl	0	0	?	0	0	22µM
COc1cccc(NC(=O)CSc2cccc[n+]2[O-])c1	0	-	-	0	0	0
CC(=O)c1cccc(NC(=O)C2Cc3c(-c4ccco4)ccnc3O2)c1 (stereo not given)	-62	-	-	0	-	-
Cc1cccc(NC(=O)c2sc(-n3nc(C)c(Cc4ccc5c(c4)OCO5)c3C)nc2C)c1C	0	0	0	0	-	-
CCc1ccc(-n2c(=O)c3sc4ccccc4c3n(CC(=O)N(CC)Cc3ccccc3)c2=O)cc1	0	0	?	0	-	-
CCOc1ccc(CN2CCc3nc(N4CCN(c5ccccc5OC)CC4)ncc3C2)cc1OC	?	?	-	20µM	-	-
CCc1cccc(C)c1NC(=O)CSc1nc2ccccc2nc1N1CCOCC1	0	?	?	?	-	-
CN1C/C(=C/c2ccccc2[N+](=O)[O-])C(=O)/C(=C\c2ccccc2[N+](=O)[O-])C1	0	8.91µM	3.16µM	17.8µM	-	?
COc1cc(NC(=O)c2nc3cc(C)c(C)cc3n(C)c2=O)cc(OC)c1OC	0	0	0	0	-	-
COc1ccc(N(C(=O)c2snc(C(N)=O)c2N)C(C(=O)NCc2ccccc2)c2ccc(O)cc2)cc1 (stereo not given)	0	0.73µM	0	0	0	?
CCCc1nc2oc3c(NCCN(C)C)ncnc3c2c2c1CCCC2	0	16µM	?	0	0	?
COc1ccc2[nH]c(C)c(CCNC(=S)Nc3ccccc3C)c2c1	0	?	0	0	0	?
COc1ccccc1Nc1nc(NCC(C)C)nc(N)c1[N+](=O)[O-]	-84.7	0	0	?	0	?
C=C(Cl)CSC(=S)N(CC)CC	0	-	0	0	0	0
CCN(C(=O)c1ccc(C(C)(C)C)cc1)c1nnc(Cn2nnc3ccccc32)s1	-65.1	?	?	?	0	1µM
O=C(O)C1C(c2ccccc2)C(C(=O)OCc2ccco2)C1c1ccccc1 (stereo not given)	0	0	0	0	0	0
COc1ccc([C@@H]2[C@@H]3C(=O)N(C(C)(C)C)C(=O)[C@@H]3[C@]3(C)C(=O)N(c4ccccc4)C(=O)N23)cc1	0	-	-	0	0	0
Cc1ccc(NS(=O)(=O)c2cccc(C(=O)NCC3CCCO3)c2)cc1 (stereo not given)	0	10µM	?	0	0	?
O=C(CSc1nnc2[nH]c(=O)cc(-c3ccccc3)n12)Nc1cc(C(F)(F)F)ccc1Cl	0	0	-	?	-	-
CC/C(=N/Nc1cccc(Cl)c1)c1cnnc(SC)n1	0	?	0	0	0	?
SMILES	HCMV antiviral	Lassa entry inh	Marburg entry inh	FMDV antiviral	SARS PLP yeast	HCV inh
COc1ccc(OCCN(C)C(=O)c2cccc(S(=O)(=O)N(C)c3ccccc3)c2)cc1	0	0	0	0	0	14µM
CCOc1cc(CNc2ccc(N3CCN(C(C)=O)CC3)cc2)cc(Br)c1OC	?	0	0	0	0	0
CCS(=O)(=O)N1Cc2ccccc2CC1C(=O)Nc1nnc(SCc2ccc(C#N)cc2)s1 (stereo not given)	-66	0	0	0	0	0
CC(C)(C)c1ccc(NC(=O)N2CCN(c3ccc([N+](=O)[O-])cn3)CC2)cc1	-93.8	?	0	22.4µM	0	?
O=C(CN1C(=O)c2ccccc2S1(=O)=O)NC1CCCCCC1	-75	-	-	0	0	0
CCCCN(CCCC)C1=C(C(=O)c2ccccc2)N(CC)S(=O)(=O)c2ccccc21	0	0	0	0	-	-
COCCn1c(C)cc(C(=O)CSc2nnc(C)s2)c1C	?	?	?	7.9µM	-	0
CCN(Cc1ccccc1)S(=O)(=O)c1cc(Br)cc2c1N(C(=O)C1CC1)CC2	?	0	?	0	-	-
COc1ccccc1CNc1nc2c(S(=O)(=O)c3ccc(C)c(C)c3)nnn2c2ccc(Cl)cc12	0	-	0	0	-	-
NC(=S)Nc1cc2ccccc2c2ccccc12	-72.3	0	0	?	0	?
c1cncc(OC2CCN(Cc3ccc4c(c3)CN(Cc3nc5ccccc5s3)CCO4)CC2)c1	-	-	-	0	-	-
COc1ccc(NC(=O)C2CCN(c3nc(C)nc4c3CCC4)CC2)cc1	-70.4	?	?	?	0	3.55µM
CNC(=S)NNC(=O)COc1ccccc1C	?	0	0	-	0	0
COc1ccc(COC(=O)NN=C2C[C@@H](O)[C@@H](O)[C@@H]3[C@H]4C(=O)N(Cc5ccc6c(c5)OCO6)C(=O)[C@@H]4CC[C@H]23)cc1	-	0.27µM	0	-	-	-

Source: PubChem BioAssay (National Center for Advancing Translational Sciences (NCATS))
